The values that follow come from PubChem BioAssay (NCATS).

SMILES strings stand for the structures. Several values for one entry are separate records, joined by “and”; a condition that tells them apart may be missing. Identical values can stand only once. Results filed as inconclusive are left out. A structure can be active in one record and inactive in another. Activity calls are given as the source filed them. Calls come from the whole dose curve; as a rule, active = well fitted curve in the direction sought with a large enough effect; inconclusive = small, poorly fitted or top-dose-only effect, or another doubt; inactive = no such curve, though single readings can be large; an effect the other way counts as inactive or inconclusive.

The nature of assay [1]: Primary qHTS for inhibitors of nuclear receptor binding SET domain protein 2 (NSD2) in an isogenic RCH-ACV NSD2 p.E1099K mutant (9B) (AID 1645876). Note: nearly all actives have a fitted effect of over 70% in size. Note: potency is the fitted concentration of half-maximal effect. The following applies: RCH-ACV NSD2 E1099K (9B) viability, CellTiter-Glo, 72 h; series mostly up to 44.9 µM.
Assay [2] in a line: Primary qHTS for inhibitors of nuclear receptor binding SET domain protein 2 (NSD2) in an RCH-ACV wild type WT cells (2C) (AID 1645877). Note: nearly all actives have a fitted effect of over 70% in size. Note: potency is the fitted concentration of half-maximal effect. The following applies: RCH-ACV (leukaemia line) NSD2 WT (2C) viability, CellTiter-Glo, 72 h; series mostly up to 44.9 µM.
Assay [3] has as its target Rap guanine nucleotide exchange factor 3 (Homo sapiens) (UniProt O95398). The assay can be described thus: Confirmatory qHTS for antagonist of cAMP-regulated guanine nucleotide exchange factor 3 (EPAC1) (AID 1645880). Note: nearly all actives have a fitted effect of over 55% in size. The following applies: EPAC1 Rap1B-BODIPY-GDP exchange, fluorescence; series mostly up to 115 µM. The essentials: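 Released BODIPY-GDP fluoresces less than Rap1-bound BODIPY-GDP; the signal is followed at 480/540 nm at 5-min intervals over 30 min, after 5 min at room temperature. Reactions contain 100 nM EPAC1, 250 nM RAP1B-BODIPY-GDP and 50 uM GDP; results are normalized to ATA and DMSO.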

The target is the same in assay [4]. The assay can be described thus: Confirmatory qHTS for agonist of cAMP-regulated guanine nucleotide exchange factor 3 (EPAC1) (AID 1645881).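 Note: EPAC1 catalysed release of BODIPY-GDP from Rap1B seen as fluorescence loss; nearly all actives have a fitted effect of over 75% in size.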 The following applies: EPAC1 Rap1B BODIPY-GDP exchange fluorescence, 100% = cAMP control response; series mostly up to 154 µM.
In assay [5] the target is Rap guanine nucleotide exchange factor 4 (Homo sapiens) (UniProt Q8WZA2). The assay can be described thus: Confirmatory qHTS for agonist of cAMP-regulated guanine nucleotide exchange factor 4 (EPAC2) (AID 1645884).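 Note: nucleotide exchange releases bodipy-GDP from Rap1 and this lowers its fluorescence; nearly all actives have a fitted effect of over 65% in size.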 The following applies: EPAC2 GEF activity, Rap1B-BODIPY-GDP fluorescence, percent relative to cAMP agonist control; series mostly up to 154 µM.
Rap guanine nucleotide exchange factor 4 (Homo sapiens), sequence (Q8WZA2 whole entry, looked up): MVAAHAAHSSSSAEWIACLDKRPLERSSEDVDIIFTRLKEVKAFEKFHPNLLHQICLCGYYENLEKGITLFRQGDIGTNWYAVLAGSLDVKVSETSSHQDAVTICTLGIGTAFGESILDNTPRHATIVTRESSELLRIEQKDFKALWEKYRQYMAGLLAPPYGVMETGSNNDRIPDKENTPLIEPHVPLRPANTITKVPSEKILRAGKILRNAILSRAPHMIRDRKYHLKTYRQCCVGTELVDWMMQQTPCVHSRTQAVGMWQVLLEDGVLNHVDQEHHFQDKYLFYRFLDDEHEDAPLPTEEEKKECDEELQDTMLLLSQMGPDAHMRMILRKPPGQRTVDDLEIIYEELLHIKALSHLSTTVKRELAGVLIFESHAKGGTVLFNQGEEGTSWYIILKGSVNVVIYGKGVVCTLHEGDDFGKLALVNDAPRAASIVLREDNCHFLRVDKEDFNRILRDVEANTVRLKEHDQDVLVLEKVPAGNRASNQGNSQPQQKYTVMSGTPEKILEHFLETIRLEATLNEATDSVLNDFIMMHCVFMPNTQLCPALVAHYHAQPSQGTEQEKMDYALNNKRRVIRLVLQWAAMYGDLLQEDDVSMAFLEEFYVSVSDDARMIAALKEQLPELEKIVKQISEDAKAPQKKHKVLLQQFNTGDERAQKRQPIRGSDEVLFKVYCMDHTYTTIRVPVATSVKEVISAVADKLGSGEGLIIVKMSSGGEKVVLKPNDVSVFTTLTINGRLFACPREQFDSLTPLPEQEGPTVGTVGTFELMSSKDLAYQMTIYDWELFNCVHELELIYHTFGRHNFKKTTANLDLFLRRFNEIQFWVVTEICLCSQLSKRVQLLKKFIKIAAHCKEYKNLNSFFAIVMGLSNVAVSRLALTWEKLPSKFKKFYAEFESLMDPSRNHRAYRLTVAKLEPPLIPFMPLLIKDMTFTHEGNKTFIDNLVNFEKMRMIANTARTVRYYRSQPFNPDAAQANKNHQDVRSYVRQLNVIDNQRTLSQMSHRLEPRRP

Rap guanine nucleotide exchange factor 3 (Homo sapiens), sequence (O95398 whole entry, looked up): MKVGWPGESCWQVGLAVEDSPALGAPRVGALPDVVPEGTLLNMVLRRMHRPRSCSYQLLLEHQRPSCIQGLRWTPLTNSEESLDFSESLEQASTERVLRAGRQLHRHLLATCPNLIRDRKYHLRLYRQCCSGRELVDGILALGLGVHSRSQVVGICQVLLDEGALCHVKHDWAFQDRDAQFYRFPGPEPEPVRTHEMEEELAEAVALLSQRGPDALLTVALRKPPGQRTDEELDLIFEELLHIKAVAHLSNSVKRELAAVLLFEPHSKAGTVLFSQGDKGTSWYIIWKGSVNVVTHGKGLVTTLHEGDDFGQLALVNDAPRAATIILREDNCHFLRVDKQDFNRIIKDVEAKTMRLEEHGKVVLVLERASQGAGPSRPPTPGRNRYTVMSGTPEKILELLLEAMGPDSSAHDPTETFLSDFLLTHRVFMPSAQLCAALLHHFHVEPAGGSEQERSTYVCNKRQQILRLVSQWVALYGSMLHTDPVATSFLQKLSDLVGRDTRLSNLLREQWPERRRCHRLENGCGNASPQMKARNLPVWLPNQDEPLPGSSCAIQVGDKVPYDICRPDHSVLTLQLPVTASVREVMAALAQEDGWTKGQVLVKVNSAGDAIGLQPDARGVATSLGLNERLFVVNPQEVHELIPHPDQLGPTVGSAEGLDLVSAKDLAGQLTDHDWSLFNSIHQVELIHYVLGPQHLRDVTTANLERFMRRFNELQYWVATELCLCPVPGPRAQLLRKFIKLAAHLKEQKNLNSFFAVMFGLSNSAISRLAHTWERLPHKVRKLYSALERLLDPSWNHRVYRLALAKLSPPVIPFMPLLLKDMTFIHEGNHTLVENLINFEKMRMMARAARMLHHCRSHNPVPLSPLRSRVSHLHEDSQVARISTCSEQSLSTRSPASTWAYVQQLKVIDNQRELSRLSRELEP

As to `Cc1ccccc1C(C(=O)NC1CCCCC1)N(C(=O)Cn1ccnc1C)c1cccc(F)c1` (stereo unspecified), the Potency result in assay [1] and in assay [2] was “inactive” in each case. As to `O=C1C(Cl)=C(NCCN2CCOCC2)C(=O)c2ncccc21`, the Potency in assay [1] was 7.42 µM (active); in assay [2], 3.32 µM (active). Regarding `C=C1C(=O)OC(CCCCCCCC)C1C(=O)O` (stereo unspecified), the Potency result in assay [1] and in assay [2] was “inactive” in each case. `O=c1cc(CN2CCOCC2)occ1OCCCCCSc1ccnc2cc(C(F)(F)F)ccc12`: the Potency in assay [1] is 18.6 µM (active) and 9.16 µM (active); in assay [2], 16.6 µM (active) and 18.3 µM (active). Consider `O=C(O)c1cc(O)c2c(c1)C(=O)c1cccc(O)c1C2=O`, for which the Potency result in assay [1] and in assay [2] was “inactive” in each case. Turning to `CO[C@@H](C(=O)N1Cc2[nH]nc(NC(=O)c3ccc(N4CCN(C)CC4)cc3)c2C1)c1ccccc1`, the Potency in assay [1] is 73.1 nM (active) and 118 nM (active); in assay [2] it was 58 nM (active) and 52.5 nM (active). `Cc1ccc(C(=O)Nc2cccc(C(F)(F)F)c2)cc1Nc1nc(-c2cccnc2)nc2c1cnn2C`: the Potency entry in assay [1] and in assay [2] was “inactive” throughout.

With `Clc1cc(Cl)cc(CNc2ncncc2-c2ccc3c(c2)OCO3)c1`, the results for the Potency in assay [1] and in assay [2] were 13.2 µM (active) and 11.8 µM (active), respectively. Consider `COc1ncc(-c2ccc3nccc(-c4ccnnc4)c3c2)cc1NS(=O)(=O)c1ccc(F)cc1F`, for which the Potency is 1.3 nM (active) and 8.3 nM (active) in assay [1]; 1.2 nM (active) and 7.4 nM (active) in assay [2]. Regarding `NC(=O)[C@@H](CCC(F)(F)F)N(Cc1ccc(-c2ncon2)cc1F)S(=O)(=O)c1ccc(Cl)cc1`, the Potency in assay [1] and in assay [2] was 23.5 µM (active) throughout. Take `CC(C)=CC[C@@H](O)C1=CC(=O)c2c(O)ccc(O)c2C1=O`: the results for the Potency in assay [1] and in assay [2] were 23.5 µM (active) and 20.9 µM (active), respectively. The matching figures for `Nc1ncnc2ccccc12`: “inactive” and “inactive”.

Consider `COc1cc2ncnc(-n3nc(-c4ccccn4)nc3N)c2cc1OC`, for which the Potency in assay [1] was 1.59 µM (active); in assay [2], 2.52 µM (active).

As for `CC(=O)N(C)C1(c2ccccc2)CCN(CCC[C@]2(c3ccc(Cl)c(Cl)c3)CCCN(C(=O)c3ccccc3)C2)CC1`, the Potency in assay [1] was 7.28 µM (active); in assay [2] it was 5.78 µM (active). The matching figures for `CC(C(=O)O)c1ccc(-c2ccccc2)c(F)c1` (stereo unspecified): “inactive” and “inactive”. In the same order, the values of `Cc1ccc(F)c(NC(=O)Nc2ccc(-c3cccc4[nH]nc(N)c34)cc2)c1` are 10.5 µM (active) and 8.33 µM (active). On to `Nc1ncnc2c1nc(Cl)n2[C@@H]1O[C@H](CO)[C@@H](O)[C@@H]1O`, for which the values for the Potency in assay [1] and in assay [2] were 18.6 µM (active) and 20.9 µM (active), respectively. Turning to `CNC(=O)c1ccc2cc(C3(O)CCn4cncc43)ccc2c1` (stereo unspecified), the Potency entry in assay [1] and in assay [2] was “inactive” throughout. `O=C(Nc1c(Cl)cncc1Cl)c1ccc(OC(F)F)c(OCC2CC2)c1`: the Potency entry in assay [1] and in assay [2] was “inactive” throughout. Take `CN1CCN(CCOc2cc(OC3CCOCC3)c3c(Nc4c(Cl)ccc5c4OCO5)ncnc3c2)CC1`: the Potency in assay [1] is 3.25 µM (active) and 2.63 µM (active); in assay [2], 5.15 µM (active) and 2.95 µM (active). `CNC1CCC(N(Cc2cccc(-c3ccncc3)c2)C(=O)c2sc3c(F)ccc(F)c3c2Cl)CC1` (stereo unspecified): the Potency in assay [1] is 8.33 µM (active) and 8.17 µM (active); in assay [2] it was 7.42 µM (active) and 8.17 µM (active). `NC(=O)c1ccc2nc(-c3ccc(Oc4ccc(Cl)cc4)cc3)[nH]c2c1`: the Potency in assay [1] was 14.5 µM (active) and 23.1 µM (active); in assay [2], 16.6 µM (active) and 16.4 µM (active). For `COc1ccc(C2Sc3ccccc3N(CCN(C)C)C(=O)C2OC(C)=O)cc1` (stereo unspecified), the Potency entry in assay [1] and in assay [2] was “inactive” each time. Take `N[C@@]1(C(=O)O)CS(=O)(=O)[C@H]2[C@H](C(=O)O)[C@H]21`: the Potency entry in assay [1] and in assay [2] was “inactive” throughout.

For the compound `COc1cc2nc(-c3ccc(N4CCN(C)CC4)cc3)nc(NCCN3CCOCC3)c2cc1OC`, the results for the Potency in assay [1] and in assay [2] were 1.86 µM (active) and 2.09 µM (active), respectively.

For the compound `CC1(C)CCC(CN2CCN(c3ccc(C(=O)NS(=O)(=O)c4ccc(NCC5CCOCC5)c([N+](=O)[O-])c4)c(Oc4cnc5[nH]ccc5c4)c3)CC2)=C(c2ccc(Cl)cc2)C1`, the Potency in assay [1] is 11.2 µM (active) and inactive; in assay [2], 12.6 µM (active) and inactive. Consider `CC(C)n1cnc2c(NCCCCCCNC(=O)OC(C)(C)C)nc(NCCO)nc21`, for which the values for the Potency in assay [1] and in assay [2] were 14.8 µM (active) and 16.6 µM (active), respectively. The matching figures for `O=c1cc(-c2ccccc2)oc2cc(O)cc(O)c12`: 16.6 µM (active) and 16.6 µM (active).

For the compound `c1ccc2c(Cc3c[nH]c4ccccc34)c[nH]c2c1`, the call in assay [3], in assay [4] and in assay [5] was inactive. On to `C=C1C(=O)[C@@]23C(CC[C@@H]1[C@H]2O)[C@@]12CO[C@]3(O)[C@@H](O)[C@@H]1C(C)(C)CC[C@@H]2O` (stereo partly specified), for which the Potency is 2.35 µM (active) in assay [1] and 1.48 µM (active) in assay [2]. In the same order, the values of `O=C(NC1CCOCC1)c1ccc(-c2cc(-c3cn[nH]c3-c3ccccn3)ccn2)cc1` are “inactive” and “inactive”.

With `CN(C)C1CCN(C(=O)c2ccc(NC(=O)Nc3nc(N4CCOCC4)nc(N4CCOCC4)n3)cc2)CC1`, the Potency in assay [1] is 25.2 nM (active) and 37.2 nM (active); in assay [2], 28.2 nM (active) and 37.2 nM (active). Consider `O=C(NOCC(O)CO)c1cc(Br)c(F)c(F)c1Nc1ccc(I)cc1F` (stereo unspecified), for which the Potency in assay [2] was 20.9 µM (active). On to `O=c1cc(-c2ccccc2)oc2cc(O)c(O)c(O)c12`, for which the Potency in assay [2] is 23.5 µM (active).

As for `NC1CCC(Nc2nc(Nc3ccc(C(=O)N4CCCCC4)cc3)c3ncn(-c4cccc(F)c4)c3n2)CC1` (stereo unspecified), the Potency was 1.84 µM (active) in assay [1] and 2.06 µM (active) in assay [2]. `COc1cc(N2CCC(N3CCN(C)CC3)CC2)ccc1Nc1ncc(Cl)c(Nc2ccccc2S(=O)(=O)C(C)C)n1`: the Potency is 1.29 µM (active) and 3.72 µM (active) in assay [1]; 649 nM (active) and 1.48 µM (active) in assay [2].
